# Shiga inhibitor = blocks Shiga toxin action in Vero cells | hit rate 9.2% among 290,000 | AID 2315 | Vero cells, Shiga toxin protein synthesis inhibition reporter | inhibition, % at 38.7 µM; in the data active = inhibition mostly above about 28%, no sharp cut-off; inactive = mostly below about 43%; note: 0% is about no effect
# AMA1 RON2 block = AMA1-RON2 (P. falciparum) interaction inhibition. AlphaScreen AMA1-biotinylated RON2 peptide binding. Potency, µM (top dose mostly 58.2 µM), for the others: at the top dose activity change, negative = inhibition, actives largely listed as inhibitors. hit rate 0.2% among 360,000;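 note: potency is the fitted concentration of half-maximal effect; 0% = vehicle wells and -100% = peptide control; nearly all actives have a fitted effect of over 45% in size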
#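 AMA1 (3D7) with his tag at 25 nM final met compounds first, then biotinylated RON2 peptide at 25 nM; detection used donor plus acceptor beads, 10 µg/mL apiece, read by AlphaScreen after 30 min at room temperature.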
# Cycloheximide cs = counter-screen for Shiga toxin inhibitors: cycloheximide protein synthesis inhibition. cell reporter, cycloheximide protein synthesis inhibition counterscreen. hit rate 12% among 300,000. AID 2314. max response, %; in the data active = max response mostly above about 13%, no sharp cut-off; inactive = mostly below about 14%; note: read at 38.3 µM for the half of the compounds with a filed dose; 0% is about no effect
# Pf growth 48h = P. falciparum growth inhibition at 48 hours (one generation); Potency, µM (top dose mostly 28.7 µM), for inactives: at the highest dose activity change, negative = inhibition, hits mostly inhibitors; hit rate 5.9% among 310,000; AID 504832; P. falciparum luciferase growth in erythrocytes, 48 h; note: potency is the fitted concentration of half-maximal effect; % is set by controls: 0 for no effect and ±100 for the full control effect
#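 Luminescence readout; reporter = integrated firefly luciferase in P. falciparum. RBC culture at 2% hematocrit, 0.1% parasitemia final, 37 C/5% CO2; decreased signal taken as growth inhibition.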
# HCV inh = HCV inhibition; Huh7.5.1 HCVcc-Cre infection, luciferase reporter, 44 h; AID 651820; hit rate 3.4% among 340,000; Potency, µM (top dose mostly 41.8 µM), without a hit: top-dose activity change, negative = inhibition, actives largely listed as inhibitors; note: potency is the fitted concentration of half-maximal effect; % is set by controls: 0 for no effect and ±100 for the full control effect
#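 1,000 cells/well; 4 h culture; + compound; + HCVcc-Cre (~0.5 moi); 44 h; luciferase substrate, RT 15 min; read 15 sec.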
# Pf growth 96h = inhibits malaria parasite growth, 96 h. hit rate 6.9% among 320,000. P. falciparum luciferase reporter growth, 96 h. AID 504834. Potency, µM (doses to about 28.7 µM), for inactives: at the highest dose activity change, negative = inhibition, most hits filed as inhibitors; note: potency is the fitted concentration of half-maximal effect; % is set by controls: 0 for no effect and ±100 for the full control effect
#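 Compounds incubated with erythrocytes infected by luciferase-expressing P. falciparum (2% hematocrit, 0.05% parasitemia final) for 96 hours, 37 C in 5% CO2. Growth inhibition scored as decreased luciferase luminescence.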
# * hit, by the source's call; ? = inconclusive; · = not tested or not shown; + = active, no number; [ ] = dose if it differs, or a comment. Shown are actives, neighbours in structure and some others; about 21% of the full set was active somewhere. Unless noted, calls come from the whole dose curve; as a rule, active = well fitted curve in the direction sought with a large enough effect; inconclusive = small, poorly fitted or top-dose-only effect, or another doubt; inactive = no such curve, though single readings can be large; an effect the other way counts as inactive or inconclusive.
SMILES,Shiga inhibitor,AMA1 RON2 block,Cycloheximide cs,Pf growth 48h,HCV inh,Pf growth 96h
Cc1ccccc1-n1ncc(C(C)NS(=O)(=O)c2sccc2C)c1C (configuration not stated),1,-9%,9,?,?,?
Cc1cc2oc(=O)cc(CN3CCCCC3)c2cc1O,26,0%,27*,11%,-20%,39%
COc1ccc(OC)c(/C=N/N=C2\SCC(=O)N2Cc2ccco2)c1,2,-11%,18*,-7%,?,-1%
Cc1ccc(-n2ncc(C(=O)Nc3cc(Cl)cc(Cl)c3)c2C2CCNCC2)cc1C,-20,-9%,-8,?,13µM*,-14%
Cc1ccc(C)c(OCC(=O)Nc2cccc(S(=O)(=O)NC3=NCCCCC3)c2)c1,11,-18%,3,?,-29%,?
Brc1ccc(-c2nn3c(-c4ccccn4)nnc3s2)o1,25,?,14*,-26%,-7%,?
CC(C(=O)Nc1ccc([N+](=O)[O-])cc1Cl)N1CCN(S(=O)(=O)c2cccs2)CC1 (configuration not stated),·,-16%,·,12µM*,?,?
O=C(NC(=S)N1CCCc2ccccc21)c1ccc(Br)cc1,32,-19%,22*,-2%,8%,?
Cc1c(C)n(C)c2ccc(C(=O)NCCCN3CCN(c4ccc(F)cc4)CC3)cc12,-4,-30%,-2,?,?,13%
COc1ccc(Cl)cc1NC(=O)CN1CCC(n2nnc3cc(C)ccc32)CC1,-10,-3%,-7,?,5µM*,8%
COCCn1c(SCC(=O)Nc2cc(C)on2)nc2c(c1=O)SC(C)C2 (configuration not stated),-5,-18%,-2,-25%,-8%,-11%
CCCCSCc1nc2nc(Cl)c(Cl)nc2[nH]1,·,64%,·,·,·,·
CC(C)(C)NC(=S)NC(C)(C)C,-6,-5%,-1,34%,14%,3%
CC1(C)CC(=O)C/C(=N/Nc2nc3ccccc3s2)C1,43*,56%,40*,?,?,?
Cc1cccc(C(=O)N=c2sccn2C)c1[N+](=O)[O-],74*,-8%,50*,71%,-15%,69%
CCCCOC(=O)c1ccc(NC(=O)CSc2nncn2C)cc1,41,34%,25*,27%,15%,-14%
Fc1ccc2[nH]c3c(NCc4ccccc4)ncnc3c2c1,-3,-5%,1,5.9µM*,7.9µM*,3.7µM*
CC(=O)Nc1ccc(NC(=O)c2ccccc2S(=O)(=O)c2ccc([N+](=O)[O-])cc2)cc1,6,-6%,-1,-17%,18%,10%[5.75 µM]
Clc1ccc(CSc2ccc(-c3ccco3)nn2)cc1,126*,-3%,23*,146%,10%,36%
CC1CCN(CCCOc2ccc(Br)cc2Cl)CC1,29*,16%,22*,-22%,-21%,-11%
CSc1ccccc1OCc1cc(C(=O)NC2CCc3ccccc32)no1 (configuration not stated),9,0%,9,-17%,-1%,19%
O=C(c1cc([N+](=O)[O-])ccc1Cl)N1CCN(c2ccc([N+](=O)[O-])cc2)CC1,-14,-2%,-1,10%,?,-14%
CCC(C)c1ccccc1N1CC(C(=O)N(C)CC(=O)Nc2cccc(F)c2)CC1=O (configuration not stated),·,10%,·,?,?,?
c1ccc(-n2nnnc2SCCCSc2nc3ccccc3s2)cc1,-9,40%,1,·,?,4.1µM*
COc1ccc(OC)c(/C=C/c2ccc3cccc(O)c3n2)c1,89*,·,59*,4.1µM*,·,39%
SMILES,Shiga inhibitor,AMA1 RON2 block,Cycloheximide cs,Pf growth 48h,HCV inh,Pf growth 96h
COC(=O)c1[nH]c2ccccc2c1NC(=O)Oc1ccccc1,32,-4%,8,·,14%,78%
O=C(COc1ccc2c(c1)CCC2)NCc1ccccc1,15,9%,15,4%,-5%,22%
CC1(C)Cc2c(sc(NC(=O)Cc3ccccc3)c2C#N)CO1,24,-8%,1,29%,-6%,0%
CC(O)CNc1nc2ccccc2n1CC(=O)N1CCN(Cc2ccccc2)CC1 (configuration not stated),-14,0%,0,-19%,-18%,-3%
CC1CCC/C(=N/Nc2nc3ccccc3s2)C1 (configuration not stated),123*,6%,45*,0%,15%,81%
COc1cc(CNC23CC4CC(CC(C4)C2)C3)ccc1OCc1ccccc1,11,-5%,-2,?,-27%,-20%[5.75 µM]
Cc1ccc(C(=O)NC(NC(=O)c2ccc(C)cc2)C(Cl)Cl)cc1,-1,22%,-1,?,?,?
O=[N+]([O-])c1ccc(O)c(C=NN2CCCCC2)c1,·,23%,·,·,·,·
O=C(CN1CCN(C(c2ccccc2)c2ccccc2)CC1)NC(=O)NCc1ccco1,21,-6%,-4,9.3µM*,-6%,10µM*
COc1cc(NS(=O)(=O)c2ccc(NS(=O)(=O)c3ccc(C)cc3)cc2)nc(OC)n1,-6,16%,-2,9%,5%,1.9µM*
C[C@]1(C(=O)NCCN2CCOCC2)C=C[C@@H](Cc2ccccc2)N1C(=O)c1ccccc1,-12,13%,-5,18%,9%,-23%
Cc1cc2cc(CNC(=O)NC3CCCCC3)ccc2[nH]1,40*,-11%,18*,?,-23%,·
COC(=O)c1sccc1NC(=O)c1ccccc1C(=O)O,·,-15%,·,·,0%,·
C/C(=N\NC(=O)Cc1cccn1C)c1ccco1,33,46%,14,18%,3%,41%
FC(F)Oc1ccc(/C=N/N2CCCCC2)c(OC(F)F)c1,79*,·,32*,18%,·,8%
CCOC(=O)/C(C#N)=C1\SS/C(=C(/C#N)C(=O)OCC)S1,50*,·,35*,7%,·,1%

# From PubChem BioAssay
